The record followed here is PubChem BioAssay AID2158 (National Center for Advancing Translational Sciences (NCATS), 2009).

Values joined by “and” are separate entries in the source; they are usually repeats but may differ in a detail not shown here. Equal entries are not always repeated. Results filed as inconclusive are left out. A number with no mark means an inactive call. Active and inactive are the calls of the source. Calls come from the whole dose curve; as a rule, active = well fitted inhibition curve with a large enough effect; inconclusive = small, poorly fitted or top-dose-only effect; inactive = no such curve, though single readings can be large or run the other way.
Potency is the fitted concentration of half-maximal effect.

Cruzipain (Trypanosoma cruzi), sequence (P25779 123-467 limits assumed): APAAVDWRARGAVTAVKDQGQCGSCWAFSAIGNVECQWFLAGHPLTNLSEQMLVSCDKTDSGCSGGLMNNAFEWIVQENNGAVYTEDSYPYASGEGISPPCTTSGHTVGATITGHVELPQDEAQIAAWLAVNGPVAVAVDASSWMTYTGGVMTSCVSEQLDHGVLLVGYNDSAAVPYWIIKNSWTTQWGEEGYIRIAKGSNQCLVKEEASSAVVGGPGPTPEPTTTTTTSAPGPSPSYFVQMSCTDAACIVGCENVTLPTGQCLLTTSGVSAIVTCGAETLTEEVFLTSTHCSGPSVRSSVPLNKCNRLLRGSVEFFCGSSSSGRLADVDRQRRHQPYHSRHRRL

The assay addresses Cruzipain (Trypanosoma cruzi) (UniProt P25779). Briefly: Confirmation qHTS Assay for Inhibitors of Cruzain. Note: nearly all actives have a fitted effect of over 40% in size. Particulars: purified cruzain, Z-FR-AMC fluorescence, 0.01% Triton. On the procedure:
Cruzain is a cysteine protease from the tropical parasite Trypanosoma cruzi. This assay protocol is a follow-up and confirmation of related AID 1478 (qHTS Assay for Promiscuous and Specific Inhibitors of Cruzain -- with detergent). Cruzain was assayed by the use of fluorogenic coumarin-based substrate Z-FR-AMC: proteolytic cleavage releases AMC, whose fluorescence is measured at 360 nm excitation and 450 nm emission. Purified cruzain was supplied by the labs of Prof. James McKerrow and Brian Shoichet, UC San Francisco. This assay had 0.01% Triton X-100 concentration. See following references for additional details: Jadhav A, et al. J Med Chem. 2010 Jan 14;53(1):37-51. Mott BT, et al. J Med Chem. 2010 Jan 14;53(1):52-60. Assay Provider: Shoichet, Brian; University of California, San Fancisco Screening Center PI: Austin, C.P. Screening Center: NIH Chemical Genomics Center [NCGC]
Buffer: 100 mM Sodium Acetate, pH 5.5, 5 mM DTT, Triton X-100 concentration: 0.01%. Reagents/Controls: Buffer in columns 3 and 4 as negative control (no enzyme). Substrate solution: 2 uM final concentration of Z-FR-AMC (catalog number I-1160, Bachem) dispensed throughout the plate. Enzyme: 1.5 nM Cruzain final concentration in columns 1, 2, 5-48. Column 1 is neutral (100% activity). Column 2 contained titration of covalent inhibitor K11777, starting concentration 1 mM, then 1:2 dilution in duplicate). Assay Steps: Three uL of enzyme or buffer were dispensed to 1536-well Greiner black solid bottom plates. Compounds and controls (23 nL) were transferred via Kalypsys PinTool. The plates were incubated for 15 min at room temperature, and then 1 uL of substrate solution was added to start the reaction. The plates were immediately transferred to and read 4 times every 30 seconds for 2 min on ViewLux High-throughput CCD imager (Perkin-Elmer) using 360 nm excitation and 450 nm emission fluorescence protocol. The fluorescence intensity difference between the third and the first time points (time lapse of 60 seconds) was used to compute reaction progress.
(In general: qHTS replaces the single test concentration by a dilution series.)
Regarding `CC1=CC(=NOC(=O)/C=C/c2ccccc2)C=C(C)C1=O`, the Potency is 3.98 µM (active).
`O=C(O)Cc1nnc(-c2cc3ccccc3[nH]2)s1`: the activity change, negative = inhibition was 10.6%.
In the case of `O=C(NCCc1nc2ccccc2n1CCOc1cccc2ccccc12)C1CCCCC1`, the activity change, negative = inhibition was -11.4%.
As for `CC(C)CNc1nc(C#N)nc(Nc2ccccc2)n1`, the Potency is 0.891 µM (active).
Still for that read-out and setting: with `Cc1ccccc1-c1nc2c(=O)n(C)c(=O)nc-2n(C)n1` the figure was 0.891 µM (active); with `N#Cc1nc(Nc2ccc(-c3ccccc3)cc2)nc(NC2CCCC2)n1`, 3.98 µM (active).
For the molecule `C=Cn1ccnc1P(=S)(c1ccc2c(c1)c1ccccc1n2CC)c1nccn1C=C`, the activity change, negative = inhibition is -8.46%.
On to `COC(=O)CCC(C)C1CCC2C3CC[C@H]4CC(O)CC[C@@]4(C)C3CC(O)[C@]12C` (stereo not given in full), for which the activity change, negative = inhibition is -8.27%.
With `CC(C)Nc1nc(C#N)nc(Nc2ccccc2)n1`, the Potency is 0.891 µM (active).
As for `COc1ccc(-c2nc(C#N)c(NCCCN3CCOCC3)o2)cc1`, the activity change, negative = inhibition was -29.3%.
For the molecule `O=C(NCCc1nc2ccccc2n1CCOc1ccc2ccccc2c1)C1CCCCC1`, the Potency was 3.55 µM (active).
Turning to `CCNc1nc(C#N)nc(Nc2ccccc2)n1`, the Potency is 0.708 µM (active).
With `Cc1cccc(C(=O)NCC(=O)OC(C(=O)Nc2cc(C(F)(F)F)ccc2Cl)c2ccccc2)c1` (stereo not given), the Potency was 7.94 µM (active).
In the case of `CCOc1ccc(-c2cc3nc(C4CCN(C(=O)OC(C)(C)C)CC4)c(C(=O)O)cn3n2)cc1`, the activity change, negative = inhibition was -33%.
Consider `CC(C)N(CCC(=O)c1ccc2ccccc2c1)Cc1ccccc1`, for which the Potency is 31.6 µM (active).
`C[C@H](CCC(=O)O)[C@H]1CC[C@@H]2[C@@H]3[C@@H](O)C[C@H]4C[C@@H](O)CC[C@@]4(C)[C@H]3CC[C@@]21C`: the activity change, negative = inhibition was 2.73%.
Consider `O=C(CNC(=O)c1ccccc1)OCC(=O)c1ccccc1`, for which the Potency was 15.8 µM (active).
For the molecule `NC(=S)N/N=C/c1ccc(-c2ccc(Cl)c(Cl)c2)o1`, the Potency is 2 µM (active).
On the same count and under the same terms, the same measure for `Cc1ccccc1OCCn1c(CCNC(=O)C2CCCCC2)nc2ccccc21`: 631 nM (active) and 1 µM (active).
Regarding `COc1ccc(/C=C/C(=O)Nc2ccc(-n3nncc3-c3ccccc3)cc2)cc1OC`, the Potency is 14.1 µM (active).
Turning to `COc1ccc(-c2nn3c(-c4cc(C)[nH]n4)nnc3s2)cc1`, the activity change, negative = inhibition was -13.7%.
As to `O=C(CNC(=O)C1CCCCC1)OCC(=O)c1ccc([N+](=O)[O-])cc1`, the Potency was 2.82 µM (active).
In the case of `O=C(NCCc1nc2ccccc2n1CCOc1ccc(Cl)cc1)C1CCCCC1`, the Potency is 0.158 µM (active).
As to `O=C(CNC(=O)C1CCCCC1)OCC(=O)c1ccc(F)cc1`, the Potency was 2.51 µM (active).
Consider `O=C(CNC(=O)c1ccccc1)NCC(=O)OCC(=O)c1cccc2ccccc12`, for which the activity change, negative = inhibition was -13.9%.
In the case of `O=C(NC1CC1)c1ccc2nc(-c3ccco3)c(-c3ccco3)nc2c1`, the Potency was 14.1 µM (active).
For `Cc1ccc2[nH]c(=O)c(CN(CCCO)Cc3nnnn3Cc3ccco3)cc2c1`, the activity change, negative = inhibition is -4.63%.
`COc1ccc(-c2cnnn2-c2ccc(NC(=O)/C=C/c3ccc(OC)c(OC)c3)cc2)cc1`: the Potency was 15.8 µM (active).
Turning to `Cc1ccc(C)c(-c2csc(-c3c(N)c(C(=O)c4ccc5c(c4)OCO5)n4ccccc34)n2)c1`, the activity change, negative = inhibition is -1.82%.
For the molecule `CN(C)c1ccc(C(=O)NCC(=O)OC(C(=O)Nc2cc(C(F)(F)F)ccc2Cl)c2ccccc2)cc1` (stereo not given), the Potency is 14.1 µM (active).
As for `Cc1ccccc1-n1c(C)cc(/C=C2/C(=N)N3C(c4ccccc4)=CSC3=NC2=O)c1C`, the activity change, negative = inhibition is -3.9%.
The same measure, in the same setting: the same measure for `Cc1cccc2cc(CN(Cc3ccccc3)Cc3nnnn3Cc3ccccc3)c(=O)[nH]c12`: -11.7%; for `COc1ccc2cc3cc(C(=O)NCCCN4CCOCC4)oc3nc2c1`: -114%.
Turning to `NC(=S)N/N=C/c1ccc(-c2cc(Cl)ccc2Cl)o1`, the Potency is 2 µM (active).
Regarding `COc1ccccc1N1CCN(C(=O)CN(c2ccccc2OC)S(=O)(=O)c2ccccc2)CC1`, the activity change, negative = inhibition was -10.1%.
On to `O=C1/C(=C/c2ccco2)CCc2ccccc21`, for which the Potency was 2.51 µM (active).
Regarding `CCn1nc(-c2ccccc2C)nc2c(=O)n(C)c(=O)nc1-2`, the Potency was 0.631 µM (active).
With `S=C(NC1CCCCC1)N(CCc1nc2ccccc2[nH]1)C1CCCC1`, the Potency is 0.631 µM (active).
As to `CCn1nc(-c2ccc(C)cc2)nc2c(=O)n(C)c(=O)nc1-2`, the Potency was 2.82 µM (active).
In the case of `O=C(Nc1ccc(N2CCCC2)cc1)c1ccc(Br)o1`, the activity change, negative = inhibition is -25%.
